Shown are actives, neighbours in structure and some others; about 5.7% of the full set was active somewhere.
PI5P4K alpha inh = PI5P4K alpha (human) kinase inhibition; P48426; PI5P4Kalpha enzyme, ADP-Glo luminescence, 60 min; active compounds read low; max response, %; hit rate 1.2% among 330,000; AID 652105; active means max response of -50% or lower; inconclusive means between -30% and -50%; inactive means -30% or higher; further: value at the top dose of about 77 µM; on the % scale 0 is the no-effect control and ±100 the full control effect
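Luminescence from ADP-Glo served as readout of PI5P4Kalpha activity in a qHTS format. Reaction: enzyme, substrate, compound, ATP at 5 microM final, 60 min at RT.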
JMJD2A Tudor inh = JMJD2A Tudor domain (human) inhibition. AlphaScreen JMJD2A-Tudor / H3K4me3 peptide binding. Potency, µM (doses to about 114 µM), for inactives: at the highest dose activity change, negative = inhibition, usual class: inhibitors. hit rate 4.4% among 390,000. AID 504339; further: potency means the concentration at half of the fitted maximal effect; on the % scale 0 is the no-effect control and ±100 the full control effect; nearly all actives have a fitted effect of over 50% in size
HP1b chromo inh = HP1-beta chromodomain-methylated histone interaction inhibition; AlphaScreen HP1-beta / biotin-H3K9me3 peptide binding; Potency, µM (top dose mostly 114 µM), for inactives: top-dose activity change, negative = inhibition, most hits filed as inhibitors; hit rate 0.56% among 390,000; AID 540317; further: potency means the concentration at half of the fitted maximal effect; nearly all actives have a fitted effect of over 70% in size
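Compound inhibition of the preformed complex between 50 nM HP1-beta and 50 nM biotinylated H3K9me3 peptide was read by AlphaScreen. Buffer was PBS pH 7.4 with 0.01% Tween-20. Incubations ran 30 min at room temperature, with 10 ug/mL donor/acceptor beads.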
KDM4E inh = inhibitors of human JMJD2E histone demethylase. hit rate 1.6% among 230,000. Potency, µM (doses to about 57.1 µM), inactives show at the top dose activity change, negative = inhibition, hits mostly inhibitors. AID 2147. JMJD2E catalytic domain, FDH-coupled NADH fluorescence (FDH is formaldehyde dehydrogenase). B2RXH2; active means well fitted inhibition curve with a large enough effect, not every such curve was filed as active; inconclusive means small, poorly fitted or top-dose-only effect, or another doubt; inactive means no such curve, though single readings can be large or run the other way;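 further: potency means the concentration at half of the fitted maximal effect; 0% = wells with enzyme and -100% = buffer wells without enzyme; nearly all actives have a fitted effect of over 50% in size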
Target sequence (B2RXH2 1-337 limits assumed): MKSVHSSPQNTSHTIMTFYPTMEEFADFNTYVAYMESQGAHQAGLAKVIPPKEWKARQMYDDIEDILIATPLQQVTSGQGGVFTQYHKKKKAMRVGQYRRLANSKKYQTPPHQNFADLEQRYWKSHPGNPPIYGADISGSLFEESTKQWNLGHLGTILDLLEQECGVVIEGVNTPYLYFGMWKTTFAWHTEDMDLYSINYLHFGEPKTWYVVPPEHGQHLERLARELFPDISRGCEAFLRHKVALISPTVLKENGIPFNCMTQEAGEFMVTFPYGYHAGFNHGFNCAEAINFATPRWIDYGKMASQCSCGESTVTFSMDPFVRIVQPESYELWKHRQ
BAZ2B inh = blocks human BAZ2B | AID 504333 | hit rate 4.4% among 360,000 | Q9UIF8 | AlphaScreen BAZ2B-H3K14Ac peptide displacement | Potency, µM (top dose mostly 114 µM), for inactives: top-dose activity change, negative = inhibition, most hits filed as inhibitors; further: potency means the concentration at half of the fitted maximal effect; on the % scale 0 is the no-effect control and ±100 the full control effect; nearly all actives have a fitted effect of over 60% in size
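Complex of BAZ2B and biotin-H3K14Ac (50 nM apiece) forms over 30 min at RT, then faces library compounds up to 110 uM for another 30 min; AlphaScreen beads added, 20 min dark incubation, luminescence read.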
L3MBTL1 inh = inhibitors of human L3MBTL1; AlphaScreen L3MBTL1–H3K9me1 peptide binding; Potency, µM (titrated, usually from 57.1 µM), for inactives: at the highest dose activity, negative = inhibition, hits mostly inhibitors; hit rate 0.66% among 230,000; AID 485360; further: potency means the concentration at half of the fitted maximal effect; on the % scale 0 is the no-effect control and ±100 the full control effect; nearly all actives have a fitted effect of over 60% in size
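Displacement of a biotinylated histone H3(1-15) peptide monomethylated at Lys9 (75 nM) from L3MBTL1 (50 nM) was measured by AlphaScreen after a 30 min room-temperature compound incubation; cefsulodin titration served as intraplate control.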
Active calls of the source: *; ? = inconclusive; · = not tested or not shown; ! = not confirmed by another sample; [ ] = another dose, or the depositor's remark. Unless noted, the call rests on the fitted dose curve; in most records, active means well fitted inhibition curve with a large enough effect; inconclusive means small, poorly fitted or top-dose-only effect; inactive means no such curve, though single readings can be large or run the other way.

SMILES	PI5P4K alpha inh	JMJD2A Tudor inh	HP1b chromo inh	KDM4E inh	BAZ2B inh	L3MBTL1 inh
COc1cccc(CN2CCN(Cc3ccccc3C(F)(F)F)CC2)c1	-2	28µM*	20µM*	·	25µM*	-11%
O=[N+]([O-])c1ccc(C=Nc2ccc(Cl)c([N+](=O)[O-])c2)s1	·	·	·	14µM*	?	?
N#Cc1sc(=O)[nH]c1Cl	?	89µM*!	17%	·	·	·
CCCc1nc2ccccc2c(=O)n1/N=C/c1ccc(O)cc1O	7	-1%	31%	32µM*	0%	-7%
NC(C(=O)O)C1ON=C(Cl)C1O (configuration not stated)	-3	79µM*	44%	·	·	·
CCN1CCN(CC(O)COC(c2ccccc2)c2ccccc2C)CC1 (configuration not stated)	-1	5.6µM*	?	·	22µM*	·
Cc1cccc(C(=O)Nc2scc(-c3ccc(Br)cc3)c2C(=O)O)c1	?	?	1%	·	·	·
NS(=O)(=O)c1ccc(N=Nc2ccc(=O)[nH]c2O)cc1	-80*	35µM*	50µM*	-7%	45µM*	?
COc1cc([N+](=O)[O-])cc(/C=N\NC(=O)C2COc3ccccc3O2)c1O (configuration not stated)	-21	56µM*	23%	?	40µM*	?
S=c1[nH]nc(-c2ccco2)n1-c1ccc(Br)cc1	-10	25µM*	?	·	·	·
Cc1onc(-c2ccccc2)c1C(=O)N1CCCC1	5	-17%	32%	·	50µM*	·
Cc1cc(Cn2ccnc2)c(C)c([N+](=O)[O-])c1Cn1ccnc1	0	-9%	31%	·	79µM*	·
COC(=O)c1ccccc1CSc1nsc(/C=C/N(C)C)c1C#N	-57*	50µM*	?	·	45µM*	·
CCOc1cc(/C=C2/NC(=O)NC2=O)cc(Br)c1OCc1ccc(C(=O)O)cc1	?	?	?	?	71µM*	·
Oc1c(Br)cc(Br)cc1/C=N/c1nccs1	-55*	-23%	20%	·	?	-10%
COc1ccc(CCNC(=O)CCC(=O)Nc2ccc3nc(N4CCN(C)CC4)cc(C)c3c2)cc1OC	3	79µM*	-21%[57 µM]	?	-20%	·
O=C(c1ccccc1)c1ccc(OCC(O)CNC2CCCc3ccccc32)cc1 (configuration not stated)	22	10µM*	?	-26%	50µM*	8%
C#CCOCCOCCOCCNc1nc(N2CCN(C(=O)[C@H](CCC(=O)O)n3cc(C(N)Cc4ccc(O)cc4)nn3)CC2)nc(N2CCN(C(=O)[C@H](Cc3cc4ccccc4[nH]3)n3cc(C(N)CC(C)C)nn3)CC2)n1 (some centres not stated)	·	·	·	-7%	79µM*	?
CCOc1ccc(CNC(=O)C2CCN(c3nnc(C)c4c(C)n(-c5ccc(C)cc5)nc34)CC2)cc1	-4	?	26%	·	56µM*	·
Cc1ccc(N(Cc2ccco2)C(=O)c2ccc(N3CCCCC3)c([N+](=O)[O-])c2)cc1	7	18µM*	?	0%	?	?
Cc1nc(Nc2nc3ccccc3o2)nc(C)c1C	5	?	-16%	10%	-29%	26%
N#Cc1c(-c2ccco2)cc(-c2ccccc2)[nH]c1=O	-18	?	21%	?	71µM*	·
O=c1oc(-c2ccco2)nc2ccccc12	5	-3%	39%	?	-9%	-6%
FC(F)(F)c1cc(CCN2CCNC[C@H]2Cc2cccc3ccccc23)cc(C(F)(F)F)c1	44	?	-11%	·	50µM*	-6%
COc1cc(C2Nc3ccccc3C(=O)N2Cc2ccccc2)ccc1OCc1ccc(NC(C)=O)cc1 (configuration not stated)	·	-22%	·	·	·	·
Cc1ccc(-c2n[nH]c(=S)n2/N=C/c2ccc(C)o2)cc1	0	25µM*	3%	-5%	?	-15%
Cc1ccc(NC(=O)CCn2cnc3ccccc3c2=O)cc1Cl	-5	3%	22%	-1%	0%	1%
COCc1cc(C)n(CC(=O)Nc2ccc(NC(C)=O)cc2)c(=O)c1C#N	·	-4%	15%	·	-6%	·

Screening results: PubChem, National Center for Advancing Translational Sciences (NCATS)
